From PubChem BioAssay (NCI)
Compounds without any hit were thinned out: in the full panel of roughly 79,000, 15% have a hit. Unmarked numbers belong to inactive results. Active and inactive are the calls of the source. Cut-off read from the data, not from the text of the source: active = growth inhibition above about 70%; inactive = the rest.

Assays:
[1] = NCI Yeast Anticancer Drug Screen. Data for the rad50 strain (AID 155);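 note: 0% = growth of vehicle-only cultures of the same strain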; settings: S. cerevisiae rad50 strain growth inhibition, hits give high values
In short: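 A DNA repair-deficient yeast mutant serves as the test organism; compound-induced growth inhibition is calculated against vehicle-treated cells.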

[2] = NCI Yeast Anticancer Drug Screen. Data for the mec2-1 strain (AID 157); settings: S. cerevisiae mec2-1 strain, hits give high values
In short: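 Vehicle-treated cultures served as reference for growth inhibition of compound-exposed mec2-1 yeast.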

[3] = NCI Yeast Anticancer Drug Screen. Data for the sgs1 mgt1 strain (AID 161);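 note: 0% = growth of cultures given vehicle only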; settings: S. cerevisiae sgs1 mgt1 strain, hits give high values
In short: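 Test agents were incubated with a DNA-repair-mutant yeast strain. Growth was then read and compared against vehicle-treated controls.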

[4] = NCI Yeast Anticancer Drug Screen. Data for the cln2 rad14 strain (AID 165);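 note: 0% = growth equal to vehicle treated cultures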; settings: S. cerevisiae cln2 rad14 strain, hits give high values
In short: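 Each compound was tested on cln2 rad14 yeast. Inhibition of growth was calculated against vehicle-exposed controls.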

[5] = NCI Yeast Anticancer Drug Screen. Data for the bub3 strain (AID 167); settings: S. cerevisiae bub3 mutant strain, hits give high values
In short: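 Inhibition values come from growth of compound-treated mutant yeast normalised to vehicle-treated controls.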

[6] = NCI Yeast Anticancer Drug Screen. Data for the mlh1 rad18 strain (AID 175); settings: S. cerevisiae mlh1 rad18 strain growth inhibition, hits give high values
In short: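 Vehicle-treated cultures served as the reference for growth inhibition in a yeast strain carrying DNA damage repair alterations exposed to each compound.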

[7] = at 5.0 µM (retest, dose inferred, filed as 0.5)
[8] = at 50.0 µM (retest, dose inferred, filed as 5.0)

Compound	growth inhibition [1, 7] [%]	growth inhibition [1, 8]	growth inhibition ([1]; at 50.0 µM)	growth inhibition [2, 7] [%]	growth inhibition [2, 8]	growth inhibition ([2]; at 50.0 µM)	growth inhibition [3, 7] [%]	growth inhibition [3, 8]	growth inhibition ([3]; at 50.0 µM)	growth inhibition [4, 7] [%]	growth inhibition [4, 8]	growth inhibition ([4]; at 50.0 µM)	growth inhibition [5, 7] [%]	growth inhibition [5, 8]	growth inhibition ([5]; at 50.0 µM)	growth inhibition [6, 7] [%]	growth inhibition [6, 8]	growth inhibition ([6]; at 50.0 µM)
CC(C)N(C(=O)CC1(O)CCCCC1)C(C)C	2	-14%	-0.25%	-5	1%	-11.9%	1	-11%	-14.6%	-6	4%	73.8% (active)	-1	6%	-9.25%	0	-9%	1.85%
C#Cc1cccc(N=Cc2cc(Cl)cc(Cl)c2O)c1	13	90% (active)	94.6% (active)	8	90% (active)	94.3% (active)	20	97% (active)	97.8% (active)	-1	91% (active)	62.4%	-1	80% (active)	89.9% (active)	20	98% (active)	97.2% (active)
CCCCCN(CCCCC)C(C)C(=O)c1ccc2cc(Br)c3ccccc3c2c1 (configuration not stated)	17	61%	93.9% (active)	9	46%	90.4% (active)	13	71% (active)	90.7% (active)	-2	42%	88.7% (active)	14	66%	87.1% (active)	7	63%	95.5% (active)
COc1cc(-c2ccc(-[n+]3nc(Cc4ccc5c(c4)OCO5)nn3-c3ccccc3)c(OC)c2)ccc1-[n+]1nc(Cc2ccc3c(c2)OCO3)nn1-c1ccccc1	4	41%	68.8%	1	46%	91.9% (active)	1	49%	92.6% (active)	2	22%	37.1%	-1	60%	83.4% (active)	2	79% (active)	91.4% (active)
